{
  "source": "PubChem BioAssay AID411",
  "about": "(National Center for Advancing Translational Sciences (NCATS), 2006)",
  "note": "In all, about 72,000 compounds went through this assay and about 1,600 (2.2%) were called active. For the sample, actives were picked, then their nearest neighbours and some compounds at random. A number with no mark means an inactive call. Calls come from the whole dose curve; as a rule, active = well fitted inhibition curve with a large enough effect; inconclusive = small, poorly fitted or top-dose-only effect; inactive = flat fitted curve, though single readings scatter. % is set by controls: 0 for no effect and ±100 for the full control effect; potency is the fitted concentration of half-maximal effect.",
  "data": [
    {"molecular_target": "Luciferin 4-monooxygenase (Photinus pyralis) (UniProt P08659)", "sequence (P08659 whole entry, looked up)": "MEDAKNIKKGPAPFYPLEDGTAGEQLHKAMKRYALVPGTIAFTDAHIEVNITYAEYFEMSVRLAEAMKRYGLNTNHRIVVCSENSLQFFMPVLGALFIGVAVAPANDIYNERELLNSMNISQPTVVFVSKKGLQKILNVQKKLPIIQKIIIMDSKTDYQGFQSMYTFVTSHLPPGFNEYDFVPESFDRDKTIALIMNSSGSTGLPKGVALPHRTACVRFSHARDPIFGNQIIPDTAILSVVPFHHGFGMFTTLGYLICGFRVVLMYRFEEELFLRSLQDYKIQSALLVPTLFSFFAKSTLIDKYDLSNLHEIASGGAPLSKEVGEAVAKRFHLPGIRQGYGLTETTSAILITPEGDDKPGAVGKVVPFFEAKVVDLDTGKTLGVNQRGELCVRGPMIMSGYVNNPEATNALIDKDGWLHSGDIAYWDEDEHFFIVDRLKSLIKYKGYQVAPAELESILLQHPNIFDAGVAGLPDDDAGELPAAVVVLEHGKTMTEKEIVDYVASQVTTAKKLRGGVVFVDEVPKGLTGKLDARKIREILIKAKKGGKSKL", "experiment": "qHTS Assay for Inhibitors of Firefly Luciferase; note: nearly all actives have a fitted effect of over 40% in size", "settings": "purified firefly luciferase, luminescence, 8 min; series mostly up to 57.1 µM; activity change, negative = inhibition: at the top concentration", "experimental": "To aid in the interpretation of high-throughput screening (HTS) results derived from luciferase-based assays, we used quantitative HTS, an approach that defines the concentration-response behavior of each library sample, to profile the ATP-dependent luciferase from Photinus pyralis against more than 72 000 samples. Luciferase (PKLight, Cambrex Corporation) was assayed for its ability to generate light using ATP and luciferin as substrates. The ATP concentration in the assay (10 uM) was within the linear range of enzyme activity for the assay conditions used. See following reference for further details: [1] Auld DS, Southall NT, Jadhav A, Johnson RL, Diller DJ, Simeonov A, Austin CP, Inglese J. Characterization of chemical libraries for luciferase inhibitory activity. J Med Chem. 2008 Apr 24;51(8):2372-86. Auld DS, Zhang YQ, Southall NT, Rai G, Landsman M, Maclure J, Langevin D, Thomas CJ, Austin CP, Inglese J. A Basis for Reduced Chemical Library Inhibition of Firefly Luciferase Obtained from Directed Evolution. J. Med. Chem., 2009, 52 (5), pp 1450#1458 [3] Auld DS, Thorne N, Nguyen DT, Inglese J. A specific mechanism for nonspecific activation in reporter-gene assays. ACS Chem Biol. 2008 Aug 15;3(8):463-70. Auld DS, Thorne N, Maguire WF, Inglese J. Mechanism of PTC124 activity in cell-based luciferase assays of nonsense codon suppression. Proc Natl Acad Sci U S A. 2009 Mar 3;106(9):3585-90. Inglese J, Auld DS, Jadhav A, Johnson RL, Simeonov A, Yasgar A, Zheng W, Austin CP. Quantitative high-throughput screening: a titration-based approach that efficiently identifies biological activities in large chemical libraries. Proc Natl Acad Sci U S A. 2006 Aug 1;103(31):11473-8.\nFour uL of substrate mix (final concentration, 50 mM imidazole pH 7.2, 50 mM KCl, 7 mM MgCl2, 10 uM ATP, 0.01% Tween 20, 0.05% BSA) was dispensed into white 1536 well plates. Twenty-three nL of compound was delivered by a pin tool and 2 uL of luciferase detector mix (PKLight, Cambrex) was added. Following 8-minute incubation at ambient temperature, luminescence was measured by a ViewLux (Perkin Elmer) at 5 seconds exposure/plate.", "values": [
      {"smiles": "Cc1cccc(NC(=O)COc2ccc(Br)cc2C)n1", "Potency": "10 µM (active)"},
      {"smiles": "O=C(NCCc1ccc2c(c1)OCCO2)c1cc2ccccc2o1", "activity change, negative = inhibition": "-1.17%"},
      {"smiles": "COC(=O)c1ccc2c(=O)n(CC3CCCO3)c(=S)[nH]c2c1", "note": "(stereo unspecified)", "activity change, negative = inhibition": "-0.889%"},
      {"smiles": "Cc1cccc(-n2ncc3c(N4CCc5ccccc54)ncnc32)c1", "activity change, negative = inhibition": "0.441%"},
      {"smiles": "COc1ccccc1-c1cc(C(=O)N2CCCCC2)no1", "Potency": "25.1 µM (active)"},
      {"smiles": "COc1cccc(OCC(=O)Nc2ccccc2C(N)=O)c1", "Potency": "6.31 µM (active)"},
      {"smiles": "Cc1ccsc1C(=O)OCC(=O)c1cc2ccccc2o1", "activity change, negative = inhibition": "-16.8%"},
      {"smiles": "CN1CCN(CC(=O)Nc2sc3c(c2C#N)CCC(C(C)(C)C)C3)CC1", "note": "(stereo unspecified)", "activity change, negative = inhibition": "2.15%"},
      {"smiles": "O=C(Nc1ccncc1)c1cc2ccccc2o1", "Potency": "20 µM (active)"},
      {"smiles": "Cn1c(-c2ccco2)nc2cc3ccccc3cc21", "Potency": "0.501 µM (active)"},
      {"smiles": "O=C(Nc1ccncc1)c1c(F)cccc1F", "activity change, negative = inhibition": "-1.11%"},
      {"smiles": "CC(c1nnc(SCC(=O)Nc2sccc2C#N)n1-c1ccc(Cl)cc1)N(C)C", "note": "(stereo unspecified)", "activity change, negative = inhibition": "1.74%"},
      {"smiles": "COc1ccc(N2CCN(C(=O)CSc3ncnc4c3cnn4-c3ccc(OC)cc3)CC2)cc1", "activity change, negative = inhibition": "-3.13%"},
      {"smiles": "CC(=O)c1c(C)n(-c2ccc(N(C)C)cc2)c2ccc(OCC(N)=O)cc12", "activity change, negative = inhibition": "1.64%"},
      {"smiles": "CCOC(=O)c1cc(-c2nnc(-c3cc(OC)c(OC)c(OC)c3)o2)c(C)nc1C", "activity change, negative = inhibition": "0.0559%"},
      {"smiles": "Cn1c(=O)c2c(n(Cc3ccccc3)c1=O)NC(=O)C2CC(=O)N1CCc2ccccc2C1", "note": "(stereo unspecified)", "activity change, negative = inhibition": "4.38%"},
      {"smiles": "O=C(O)c1ccc(C(=O)O)c2c(C(=O)O)ccc(C(=O)O)c12", "activity change, negative = inhibition": "-2.88% [at 11.4 µM]"},
      {"smiles": "COC(=O)CNS(=O)(=O)c1ccc(Cc2ccc(S(=O)(=O)NCC(=O)OC)cc2)cc1", "activity change, negative = inhibition": "2.65%"},
      {"smiles": "COc1ccccc1CNc1ccnc(-c2c(C)noc2C)n1", "activity change, negative = inhibition": "-0.167% [at 2.29 µM]"},
      {"smiles": "CCC(=O)N1c2ccc(S(=O)(=O)CCC(=O)N3CCN(c4ccccc4)CC3)cc2CC1C", "note": "(stereo unspecified)", "activity change, negative = inhibition": "-0.787%"},
      {"smiles": "Cn1c(=NC(=O)c2cnccn2)sc2ccccc21", "Potency": "12.6 µM (active)"},
      {"smiles": "Cn1c(=NC(=O)CSCC(=O)N2CCOCC2)sc2ccccc21", "activity change, negative = inhibition": "0.14%"},
      {"smiles": "COc1ccc(C(=O)N2CCC[C@@]3(CCN(C(=O)NC(C)C)C3)C2)cc1", "activity change, negative = inhibition": "-0.0908% [at 11.4 µM]"},
      {"smiles": "COCCNc1ccnc(-c2cccc(NS(C)(=O)=O)c2)n1", "activity change, negative = inhibition": "0.411% [at 2.29 µM]"},
      {"smiles": "CN1C(=O)c2ccccc2C(C(=O)NCCCN2CCCC2)C1c1c[nH]c2ccccc12", "note": "(stereo unspecified)", "activity change, negative = inhibition": "1.89%"},
      {"smiles": "O=C1c2cccnc2C(Nc2ccc(S(=O)(=O)N3CCCCCC3)cc2)N1Cc1ccccc1", "note": "(stereo unspecified)", "activity change, negative = inhibition": "-2.25%"},
      {"smiles": "COC(=O)c1cn(-c2ccccc2)nc1-c1cccnc1", "activity change, negative = inhibition": "1.75%"},
      {"smiles": "COC(=O)c1cn(C)c2ccc(S(=O)(=O)N3CC(C)CC(C)C3)cc2c1=O", "note": "(stereo unspecified)", "activity change, negative = inhibition": "2.46%"},
      {"smiles": "Cc1cccc(NC(=O)COc2ccccc2C)n1", "activity change, negative = inhibition": "-11.8%"},
      {"smiles": "Cc1cnc(NC(=O)CSc2nnc(-c3ccc(Cl)cc3Cl)n2N)s1", "activity change, negative = inhibition": "-5.3%"},
      {"smiles": "COc1ccc2[nH]c3c(=O)n(Cc4ccco4)cnc3c2c1", "activity change, negative = inhibition": "-4.13%"},
      {"smiles": "O=c1oc2cc(O)ccc2cc1-c1ccc(F)cc1", "activity change, negative = inhibition": "4.51%"},
      {"smiles": "CN1CCN(S(=O)(=O)c2ccc(NC(=O)C3CCCO3)cc2)CC1", "note": "(stereo unspecified)", "activity change, negative = inhibition": "3.62%"},
      {"smiles": "Cc1nc(-c2ccc(NC(=O)c3cccs3)cc2)cs1", "Potency": "1.26 µM (active)"},
      {"smiles": "Cc1ccc2nc(-c3ccc(SCC(=O)Nc4cc(C)on4)nc3)[nH]c2c1", "Potency": "2.51 µM (active)"},
      {"smiles": "c1ccc(-c2[nH]ncc2-c2nc3ccccc3[nH]2)cc1", "activity change, negative = inhibition": "-10.9%"},
      {"smiles": "CC(C)=CCC/C(C)=C/CO/N=C1/C[C@@H](O)[C@@H](O)[C@@H]2[C@@H]3C(=O)N(C(C)(C)C)C(=O)[C@H]3CC[C@H]12", "activity change, negative = inhibition": "0.109% [at 11.4 µM]"},
      {"smiles": "CCOc1ccc(-c2nnn(CC(=O)N3CCN(c4ccc(F)cc4)CC3)n2)cc1OCC", "activity change, negative = inhibition": "1.81%"},
      {"smiles": "Cc1ccc(C(=O)COc2cccc(NC(=O)c3ccco3)c2)cc1", "Potency": "inactive"},
      {"smiles": "O=C(c1cccc(C(=O)N2CCc3ccccc32)n1)N1CCc2ccccc21", "activity change, negative = inhibition": "-0.0998%"},
      {"smiles": "Cn1c(-c2ccc(C(=O)c3ccccc3)s2)nc2ccccc21", "Potency": "2.51 µM (active)"},
      {"smiles": "COc1ccc2c(c1)C=CC1(O2)N(CCO)c2ccccc2C1(C)C", "note": "(stereo unspecified)", "activity change, negative = inhibition": "-3.19%"},
      {"smiles": "O=C1OCCC=C1[C@@H](O)CCc1ccccc1", "activity change, negative = inhibition": "1.7% [at 11.4 µM]"},
      {"smiles": "Cc1ccnc(-n2sc3ccccc3c2=O)n1", "Potency": "20 µM (active)"},
      {"smiles": "Cc1cc(C)c2c(c1)cc(C)c1nnc(SCC(=O)Nc3cc(C)on3)n12", "activity change, negative = inhibition": "-0.208%"},
      {"smiles": "CN1CCc2[nH]nc(-c3n[nH]c4c3CN(C)CC4)c2C1", "activity change, negative = inhibition": "2.79% [at 11.4 µM]"},
      {"smiles": "Cc1ccc2cc3cc(C(=O)N4CCCCCC4)oc3nc2c1", "Potency": "7.94 µM (active)"},
      {"smiles": "CC1CCC(NS(=O)(=O)c2ccc3c(c2)n(C)c(=O)c(=O)n3C)CC1", "note": "(stereo unspecified)", "activity change, negative = inhibition": "0.852%"},
      {"smiles": "CCOC(=O)C1CCN(C(c2cc3cc(C)cc(C)c3[nH]c2=O)c2nnnn2C2CCCCC2)CC1", "note": "(stereo unspecified)", "activity change, negative = inhibition": "3.48%"},
      {"smiles": "COc1ccc(NC2CC(=O)N(C)C2=O)cc1", "note": "(stereo unspecified)", "activity change, negative = inhibition": "2.41% [at 25.5 µM]"},
      {"smiles": "CCOC(=O)c1cc2sccc2n1Cc1ccc(C#N)cc1", "activity change, negative = inhibition": "0.824%"},
      {"smiles": "CC(C)CNC(=O)c1cc(-c2ccc(Br)cc2)on1", "activity change, negative = inhibition": "-1.15%"},
      {"smiles": "COc1ccc(N(C(=O)c2cccnc2)S(=O)(=O)c2ccc3c(c2)n(C)c(=O)n3C)cc1", "activity change, negative = inhibition": "3.46%"},
      {"smiles": "O=C(c1ccc(F)cc1)C1CCN(CCCCc2ccccc2)CC1", "activity change, negative = inhibition": "-0.998%"},
      {"smiles": "COc1ccccc1Nc1ncc(C(C)=O)c(C)n1", "Potency": "inactive"},
      {"smiles": "CN(C)c1ccc(-c2nc(NCCN3CCOCC3)c3ccccc3n2)cc1", "activity change, negative = inhibition": "-10.7% [at 2.29 µM]"},
      {"smiles": "CCCCN(C)C(=O)C1CCN(Cc2ccccn2)CC1", "activity change, negative = inhibition": "-0.416%"},
      {"smiles": "Cc1ccc(-n2ncc3c(N4CCN(c5ccc(F)cc5)CC4)ncnc32)c(C)c1", "activity change, negative = inhibition": "0.241%"},
      {"smiles": "CCC(=O)Oc1cccc(C(=O)Nc2ccc(-c3nnc(-c4ccco4)o3)cc2)c1", "activity change, negative = inhibition": "-6.47%"},
      {"smiles": "N#CC1=C(N)C(C#N)(C#N)[C@H](c2ccsc2)[C@H]2COCC=C12", "activity change, negative = inhibition": "5.37%"},
      {"smiles": "CC(=O)c1nc(N2C(=O)C3CC=C(C)CC3C2=O)sc1C", "note": "(stereo unspecified)", "activity change, negative = inhibition": "3.83%"},
      {"smiles": "COc1cccc2sc(Nc3nc(C)c(C(C)=O)s3)nc12", "Potency": "5.01 µM (active)"},
      {"smiles": "COC(=O)c1sccc1NC(=O)c1csc2c1CCCC2", "activity change, negative = inhibition": "-1.4%"},
      {"smiles": "COc1ccc(N=Cc2c(O)[nH]c3ccccc23)cc1OC", "Potency": "15.8 µM (active)"},
      {"smiles": "CCN(C(=O)CSc1ncn[nH]1)c1cccc2ccccc12", "activity change, negative = inhibition": "3.18%"},
      {"smiles": "CCOc1ccc(N2C(=O)CC(N(O)c3ccccc3)C2=O)cc1", "note": "(stereo unspecified)", "activity change, negative = inhibition": "0.494%"}
    ]}
  ]
}
